Experimental data: the supplement of paper PMC8728848
About 410 targets per protein were measured; listed, in parts, are those with the strongest signals and a random draw of the rest.

Assays:
Assay in all cases: glycan array binding signal (z-score within array); higher = stronger binding
Conditions in all cases: glycan notation: IUPAC condensed, linker removed
[1] = target: Fuc(a1-2)Gal(b1-3)GalNAc(b1-3)Gal(b1-4)Glc
In short: (§1)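 The binding signal is a Z-score computed within each array and averaged over linkers. Arrays of the same protein sequence at different concentrations or buffers were also averaged together. Data originate from 3228 arrays in the Consortium for Functional Glycomics database, kept only where the protein sequence was available.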

[2] = target: Fuc(a1-2)Gal(b1-3)[Fuc(a1-4)]GlcNAc(b1-2)Man(a1-3)[Fuc(a1-2)Gal(b1-3)[Fuc(a1-4)]GlcNAc(b1-2)Man(a1-3)]Man(b1-4)GlcNAc(b1-4)GlcNAc
In short: as §1

[3] = target: Fuc(a1-2)Gal(b1-3)[Fuc(a1-4)]GlcNAc(b1-3)[Gal(b1-4)GlcNAc(b1-6)]Gal(b1-4)Glc
In short: as §1

Fuc(a1-2)Gal(b1-4)GlcNAc = target: Fuc(a1-2)Gal(b1-4)GlcNAc
In short: as §1

[4] = target: Fuc(a1-2)Gal(b1-4)GlcNAc6S
In short: as §1

[5] = target: Fuc(a1-2)Gal(b1-4)[Fuc(a1-3)]GlcNAc
In short: as §1

Fuc(a1-2)GlcNAc = target: Fuc(a1-2)GlcNAc
In short: as §1

[6] = target: Fuc(a1-2)[Gal(a1-3)]Gal(b1-3)GalNAc
In short: as §1

[7] = target: Fuc(a1-2)[Gal(a1-3)]Gal(b1-4)Glc
In short: as §1

[8] = target: Fuc(a1-2)[Gal(a1-3)]Gal(b1-4)GlcNAc(b1-6)GalNAc
In short: as §1

[9] = target: Fuc(a1-2)[GalNAc(a1-3)]Gal
In short: as §1

[10] = target: Fuc(a1-2)[GalNAc(a1-3)]Gal(b1-4)GlcNAc(b1-3)GalNAc
In short: as §1

[11] = target: Fuc(a1-3)[Gal(b1-4)]GlcNAc(b1-3)Gal(b1-4)[Fuc(a1-3)]GlcNAc(b1-3)Gal(b1-4)[Fuc(a1-3)]GlcNAc
In short: as §1

[12] = target: Fuc(a1-3)[Gal3S(b1-4)]Glc6S
In short: as §1

Gal(b1-3)GalNAc(b1-3)Gal = target: Gal(b1-3)GalNAc(b1-3)Gal
In short: as §1

[13] = target: Gal(b1-3)GalNAc(b1-3)Gal(a1-4)Gal(b1-4)Glc
In short: as §1

[14] = target: Gal(b1-3)[Fuc(a1-4)]GlcNAc(b1-3)Gal(b1-4)GlcNAc
In short: as §1

[15] = target: Gal(b1-3)[Neu5Ac(a2-6)]GalNAc
In short: as §1

Gal(b1-4)Gal = target: Gal(b1-4)Gal
In short: as §1

[16] = target: Gal(b1-4)GlcNAc(b1-3)Gal(b1-4)GlcNAc(b1-3)Gal(b1-4)GlcNAc(b1-2)Man(a1-3)[Gal(b1-4)GlcNAc(b1-3)Gal(b1-4)GlcNAc(b1-3)Gal(b1-4)GlcNAc(b1-2)Man(a1-6)]Man(b1-4)GlcNAc(b1-4)GlcNAc
In short: as §1

[17] = target: Gal(b1-4)GlcNAc(b1-3)Gal(b1-4)GlcNAc(b1-3)Gal(b1-4)GlcNAc(b1-3)Gal(b1-4)GlcNAc(b1-2)Man(a1-3)[Gal(b1-4)GlcNAc(b1-3)Gal(b1-4)GlcNAc(b1-3)Gal(b1-4)GlcNAc(b1-3)Gal(b1-4)GlcNAc(b1-2)Man(a1-6)]Man(b1-4)GlcNAc(b1-4)GlcNAc
In short: as §1

[18] = target: Gal(b1-4)GlcNAc(b1-3)Gal(b1-4)GlcNAc(b1-3)GalNAc
In short: as §1

[19] = target: Gal(b1-4)GlcNAc(b1-3)Gal(b1-4)GlcNAc(b1-3)[Gal(b1-4)GlcNAc(b1-3)Gal(b1-4)GlcNAc(b1-6)]GalNAc
In short: as §1

Gal3S(b1-3)GalNAc = target: Gal3S(b1-3)GalNAc
In short: as §1

[20] = target: Gal3S(b1-4)[Fuc(a1-3)]GlcNAc6S
In short: as §1

Gal3S6S(b1-4)GlcNAc = target: Gal3S6S(b1-4)GlcNAc
In short: as §1

Gal6S(b1-4)Glc = target: Gal6S(b1-4)Glc
In short: as §1

Gal6S(b1-4)GlcNAc = target: Gal6S(b1-4)GlcNAc
In short: as §1

[21] = target: GalNAc(b1-4)GlcNAc(b1-2)Man(a1-3)[GalNAc(b1-4)GlcNAc(b1-2)Man(a1-6)]Man(b1-4)GlcNAc(b1-4)GlcNAc
In short: as §1

B1: LTL (Lotus tetragonolobus), P19664 (protein)
chain: VSFNYTEFKDDGSLILQGDAKIWTDGRLAMPTDPLVNNPKTTRSAGRALYATPVPIWDSATGNVASFVTSFNFLFVIRELKYTPTDGLVFFLAPVGTEIPSGSTGGFLGIFDGSNGFNQFVAVEFDSYHNIWDPKSLRSSHVGIDVNSIMSLKAVNWNRVSGSLEKATIIYDSQTNILSVVMTSQNGQITTIYGTIDLKTVLPEKVSVGFSATTGNPEREKHDIYSWSFTSTLKEPEEQA
glycan array binding signal (z-score) [1]: 0.013
glycan array binding signal (z-score) [2]: 0.157
glycan array binding signal (z-score) [3]: -0.265
glycan array binding signal (z-score) (Fuc(a1-2)Gal(b1-4)GlcNAc): 0.463
glycan array binding signal (z-score) [4]: -0.057
glycan array binding signal (z-score) [5]: 4.58
glycan array binding signal (z-score) (Fuc(a1-2)GlcNAc): 2.03
glycan array binding signal (z-score) [6]: 0.102
glycan array binding signal (z-score) [7]: -0.211
glycan array binding signal (z-score) [8]: -0.201
glycan array binding signal (z-score) [9]: -0.25
glycan array binding signal (z-score) [10]: -0.219
glycan array binding signal (z-score) [11]: 8.86
glycan array binding signal (z-score) [12]: 0.757
glycan array binding signal (z-score) (Gal(b1-3)GalNAc(b1-3)Gal): -0.295
glycan array binding signal (z-score) [13]: 0.007
glycan array binding signal (z-score) [14]: -0.389
glycan array binding signal (z-score) [15]: -0.277
glycan array binding signal (z-score) (Gal(b1-4)Gal): -0.131
glycan array binding signal (z-score) [16]: 3.1
glycan array binding signal (z-score) [17]: 0.014
glycan array binding signal (z-score) [18]: 2.04
glycan array binding signal (z-score) [19]: 2.93
glycan array binding signal (z-score) (Gal3S(b1-3)GalNAc): -0.003
glycan array binding signal (z-score) [20]: -0.287
glycan array binding signal (z-score) (Gal3S6S(b1-4)GlcNAc): 0.068
glycan array binding signal (z-score) (Gal6S(b1-4)Glc): -0.131
glycan array binding signal (z-score) (Gal6S(b1-4)GlcNAc): -0.022
glycan array binding signal (z-score) [21]: 1.48
